Laboratory results reported in PMC5540273 (PLoS ONE, 2017).

Key:
Conditions in all cases: concentration: 1 μM,replicates: in singlicate; n = 1
ERK1 = test system: T1, ERK1
T1 construct: gene MAPK3

ERK2 = test system: T2, ERK2
T2 construct: gene MAPK1

ERK3 = test system: T3, ERK3
T3 construct: gene MAPK6

ERK4 = test system: T4, ERK4
T4 construct: gene MAPK4

ERK5 = test system: T5, ERK5
T5 construct: gene MAPK7

ERK8 = test system: T6, ERK8
T6 construct: gene MAPK15

ERN1 = test system: ERN1
FAK = test system: T7, FAK
T7 construct: gene PTK2

FER = test system: FER
FES = test system: FES
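Also: KINOMEscan kinase panel screen.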

Row | SMILES | %Inh (ERK1) [%] | %Inh (ERK2) [%] | %Inh (ERK3) [%] | %Inh (ERK4) [%] | %Inh (ERK5) [%] | %Inh (ERK8) [%] | %Inh (ERN1) [%] | %Inh (FAK) [%] | %Inh (FER) [%] | %Inh (FES) [%]
1 | Cn1ccc2ncnc(Oc3ccc(NC(=O)Nc4cc(C(C)(C)C)on4)c(Cl)c3)c21 | 9 | 5 | 8 | 9 | 6 | 65 | 49 | 0 | 0 | 25
2 | Cl.c1ccc(Oc2ccc(Nc3ccnc4cc(-c5ccc(CN6CCNCC6)o5)ccc34)cc2)nc1 [GW567142] | 0 | 0 | 0 | 30 | 0 | 0 | 0 | 9 | 4 | 0
3 | Cl.Cl.NC[C@H](CC1CCCCC1)NC(=O)c1ccc(-c2ccnc3[nH]ccc23)s1 [GSK1581428] | 18 | 31 | 0 | 0 | 0 | 78 | 6 | 48 | 14 | 5
4 | COc1cccc(CNC(=O)NC2CCN(c3ccnc(Nc4cc(OC)c(OC)c(OC)c4)n3)C2)c1 (centres unmarked) [GSK1379765] | 0 | 0 | 33 | 0 | 0 | 0 | 3 | 0 | 26 | 0
5 | CCN1CCN(CCCC(=O)Nc2n[nH]c3nc(-c4ccc(O)cc4)c(Br)cc23)CC1 [SB-731579] | 0 | 0 | 0 | 0 | 87 | 56 | 0 | 0 | 0 | 0
6 | Cc1ccc(CC(=O)N2CCc3cc(-c4cn(C)c5ncnc(N)c45)ccc32)cc1 [GSK2634758] | 12 | 6 | 0 | 0 | 0 | 0 | 11 | 0 | 19 | 0
7 | CCn1c(-c2nonc2N)nc2cncc(CNC3CCNCC3)c21.Cl [SB-747651] | 0 | 0 | 6 | 0 | 0 | 16 | 2 | 0 | 2 | 0
8 | CN(c1ccccc1CNc1nc(Nc2ccc3c(c2)CC(=O)N3)ncc1C(F)(F)F)S(C)(=O)=O | 68 | 82 | 0 | 5 | 24 | 95.8 | 0 |  | 82 | 70
9 | CN(c1ccc2c(c1)nc(NCc1ccc(F)cc1)n2C)c1ccnc(Nc2ccc(CS(C)(=O)=O)cc2)n1.Cl [GW813244] | 3 | 0 | 0 | 0 | 0 | 29 | 28 | 22 | 20 | 0
10 | FC(F)(F)c1cc(Br)cc(Nc2nccc(-c3cnn4ncccc34)n2)c1 [GW810578] | 0 | 25 | 16 | 0 | 0 | 99.5 | 59 | 18 | 0 | 0
11 | Cc1ccc2c(-c3ccnc(Nc4ccc(C(F)(F)F)cc4)n3)cnn2n1 [GW819776] | 19 | 3 | 22 | 0 | 0 | 99.4 | 17 | 13 | 18 | 10
12 | C[C@@H](Oc1cc(-n2cnc3cc(-c4ccncc4)ccc32)sc1C(N)=O)c1ccccc1Cl [GSK479719] | 0 | 0 | 0 | 0 | 0 | 85 | 16 | 0 | 13 | 18
13 | CC(C(=O)NC1CCN(c2ccnc(Nc3ccc(F)cc3)n2)C1)c1ccc(Cl)cc1 (centres unmarked) [GSK1379713] | 0 | 0 | 0 | 0 | 0 | 0 | 0 | 0 | 46 | 1
14 | CS(=O)c1ccc(-c2coc3ccc(-c4n[nH]c(=O)o4)cc23)cc1 (centres unmarked) | 7 | 1 | 0 | 0 | 0 | 44 | 0 | 0 | 0 | 0
15 | CN1CCN(CCNc2nc3cc(Oc4ccc(NC(=O)Nc5cc(C(F)(F)F)ccc5F)cc4)ccc3[nH]2)CC1.Cl.Cl [GW768504] | 0 | 0 | 0 | 0 | 0 | 69 | 0 | 11 | 20 | 9
16 | C[C@@H](Oc1cc(-n2cnc3ccc(-c4ccncc4)cc32)sc1C(N)=O)c1ccccc1Cl [GSK483724] | 5 | 0 | 0 | 0 | 0 | 55 | 3 | 0 | 39 | 4
17 | Cn1ccc2ncnc(Oc3ccc(NC(=O)Nc4cccc(C(F)(F)F)c4)c(F)c3)c21 | 0 | 19 | 0 | 14 | 11 | 74 | 0 | 34 | 28 | 0

Row | SMILES | %Inh (ERK1) [%] | %Inh (ERK2) [%] | %Inh (ERK3) [%] | %Inh (ERK4) [%] | %Inh (ERK5) [%] | %Inh (ERK8) [%] | %Inh (ERN1) [%] | %Inh (FAK) [%] | %Inh (FER) [%] | %Inh (FES) [%]
18 | O=C(Nc1cccc(C(F)(F)F)c1)c1cccc(Oc2ccc3nccn3n2)c1 | 7 | 7 | 0 | 2 | 22 | 4 | 29 | 38 | 5 | 0
19 | Cc1cccc2c(-c3ccncc3)c(-c3ccc(F)cc3)nn12.Cl [GW461487] | 0 | 0 | 5 | 15 | 0 | 0 | 7 | 0 | 4 | 0
20 | C[C@@H]1CCN(C(=O)N2CCCC2)C[C@@H]1N(C)c1ncnc2[nH]ccc12 | 0 | 14 | 0 | 10 | 0 | 34 | 3 | 97.3 | 36 | 34
21 | O=C1NCCc2[nH]c(-c3ccncc3)cc21 | 13 | 28 | 0 | 0 | 0 | 93.1 | 8 | 0 | 4 | 30
22 | Cc1ccc(C(=O)Nc2ccc(Oc3ccc4nc(NC(=O)C5CC5)cn4c3)c(F)c2)c(=O)n1-c1ccccc1 | 0 | 0 | 0 | 0 | 0 | 34 | 0 | 3 | 75 | 48
23 | CSc1nccc(-c2c(-c3ccc(F)cc3)ncn2CCCN2CCOCC2)n1.Cl [SB-217146] | 0 | 0 | 0 | 0 | 0 | 0 | 33 | 0 | 0 | 3
24 | Cn1ccc2ncnc(Oc3ccc(NC(=O)Nc4cccc(C(F)(F)F)c4)c(Cl)c3)c21 | 0 | 18 | 0 | 10 | 12 | 11 | 15 | 41 | 0 | 9
25 | CN(c1cccc(CNc2nc(Nc3ccc4c(c3)CC(=O)N4)ncc2C(F)(F)F)c1)S(C)(=O)=O | 3 | 41 | 0 | 0 | 18 | 79 | 11 |  | 65 | 62
26 | C[C@@H]1CNc2c(sc3ccc4nc(-c5ccncc5)ccc4c23)C(=O)N1 | 0 | 6 | 0 | 16 | 15 | 24 | 0 | 0 | 20 | 9
27 | C[C@@H](Oc1cc(-n2cnc3cc(-c4cnn(C)c4)ccc32)sc1C(N)=O)c1ccccc1Cl [GSK580432] | 0 | 0 | 10 | 10 | 0 | 64 | 3 | 0 | 38 | 18
28 | CS(=O)(=O)Nc1ccc(-c2ccnc3[nH]ccc23)cc1 [GSK993273] | 0 | 0 | 0 | 13 | 0 | 0 | 25 | 0 | 16 | 0
29 | O=C(NOCC1CC1)c1cc(Br)c(F)c(F)c1Nc1ccc(I)cc1Cl | 0 | 0 | 0 | 0 | 0 | 8 | 0 | 0 | 11 | 0
30 | CC(=O)c1c(-c2ccncc2)[nH]c(-c2ccncc2)c1C [GW493036] | 3 | 0 | 0 | 0 | 0 | 96.5 | 0 | 0 | 2 | 0
31 | Cn1cc(-c2cccc3c(N)c(C(N)=O)nnc23)cn1 | 5 | 27 | 0 | 0 | 0 | 0 | 33 | 21 | 8 | 8
32 | Nc1nccc(-c2ccc3c(N)n[nH]c3c2)n1 [GSK1034945] | 0 | 0 | 0 | 8 | 0 | 49 | 0 | 0 | 0 | 0
33 | CCNCC(Cc1ccccc1)NC(=O)c1cc(Br)c(-c2ccnc3[nH]ccc23)s1.Cl.Cl (centres unmarked) [GSK1383280] | 19 | 0 | 4 | 32 | 0 | 3 | 12 | 2 | 0 | 0
34 | O=C(Nc1ccccc1)c1cccc(Oc2ccc3nccn3n2)c1 | 0 | 0 | 0 | 77 | 0 | 0 | 22 | 0 | 2 | 6
